PPARg SRC1 recr – agonists of human PPARgamma SRC-1 coactivator recruitment | P37231 | PPARgamma-SRC-1 coactivator recruitment biochemical assay | activation, % at 8 µM | 0.41% of 200,000 active | AID 631; in the data active = activation above about 19%;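 also: 0% = DMSO and 100% = reference agonist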
Target sequence (P37231 whole entry, looked up): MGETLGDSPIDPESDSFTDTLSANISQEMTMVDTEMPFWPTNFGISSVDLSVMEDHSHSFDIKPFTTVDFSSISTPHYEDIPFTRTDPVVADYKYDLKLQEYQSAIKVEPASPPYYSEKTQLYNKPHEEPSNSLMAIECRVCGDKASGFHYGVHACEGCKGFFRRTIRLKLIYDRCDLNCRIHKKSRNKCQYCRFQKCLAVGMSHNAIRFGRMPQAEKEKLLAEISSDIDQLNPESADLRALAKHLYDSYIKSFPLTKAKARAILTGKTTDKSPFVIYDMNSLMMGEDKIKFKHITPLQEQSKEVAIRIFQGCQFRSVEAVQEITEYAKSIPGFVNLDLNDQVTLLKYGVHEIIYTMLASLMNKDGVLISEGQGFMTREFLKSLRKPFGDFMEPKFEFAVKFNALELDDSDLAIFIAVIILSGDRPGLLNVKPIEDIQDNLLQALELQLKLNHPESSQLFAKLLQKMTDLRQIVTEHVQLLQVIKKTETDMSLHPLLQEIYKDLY
TR-FRET SRC-2 ct – counter-screen for PPARgamma SRC-2 recruitment agonists: TR-FRET artefact; active compounds read high; TR-FRET ratio at 8 µM; 0.4% of 200,000 active; AID 1049
SRC3 TRFRET art – flags TR-FRET format artefacts in PPARgamma SRC-3 recruitment agonist screen | TR-FRET ratio at 8 µM | TR-FRET artefact counter-screen, PPARgamma/SRC-3 format; active compounds read high | 0.39% of 99,000 active
SRC1 TRFRET art – flags TR-FRET format artefacts in PPARgamma SRC-1 recruitment agonist screen | TR-FRET detection artefact counter-screen, emission ratio; active compounds read high | TR-FRET ratio at 8 µM | 0.34% of 99,000 active; in the data active = TR-FRET ratio above about 2300
PPARg SRC3 recr – agonists of human PPARgamma SRC-3 coactivator recruitment. AID 731. activation, % at 8 µM. 0.26% of 200,000 active. P37231. biochemical PPARgamma/SRC-3 coactivator recruitment assay; in the data active = activation above about 23%;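 also: 0% = DMSO and 100% = reference agonist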
PPARg SRC-2 ag – agonists of SRC-2 recruitment by human PPARgamma | 0.34% of 200,000 active | activation, % at 8 µM | PPARgamma LBD-SRC-2 recruitment, biochemical; in the data active = activation above about 22%;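 also: 0% = vehicle and 100% = reference agonist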
* marks the source's active call; other numbers are inactive results. Compounds with a hit are over-represented: about 0.84% of the library has one in this group of screens. Rule as the data show it, unless noted: active = TR-FRET ratio above about 2000; inactive = the rest.

For O=C(CSc1ncnc2scc(-c3ccccc3)c12)N1CCN(c2ccccc2F)CC1 the results were PPARg SRC1 recr 1, TR-FRET SRC-2 ct 1481, SRC3 TRFRET art 2200*, SRC1 TRFRET art 1899, PPARg SRC3 recr 4 and PPARg SRC-2 ag 1.
For C=CCn1c(NCc2cc(C)ccc2O)nc2ccccc21 the results were PPARg SRC1 recr 8, TR-FRET SRC-2 ct 1758, PPARg SRC3 recr 3 and PPARg SRC-2 ag 19.
`CCOC(=O)C1=C(N)OC2=C(C(=O)CC(C)(C)C2)C1c1cc(CSc2nnnn2C)cs1` (stereo not drawn) gave PPARg SRC1 recr 13, TR-FRET SRC-2 ct 1747, SRC3 TRFRET art 1580, SRC1 TRFRET art 1801, PPARg SRC3 recr -2 and PPARg SRC-2 ag -3.
`O=C(Nc1ccc(OCC(=O)N2CCOCC2)cc1)Nc1cccc2ccccc12` gave PPARg SRC1 recr 5, TR-FRET SRC-2 ct 1511, SRC3 TRFRET art 1463, SRC1 TRFRET art 1756, PPARg SRC3 recr 1 and PPARg SRC-2 ag 0.
For Cc1ccc(NC(=O)CSc2ncnc3ccccc23)cc1S(=O)(=O)N1CCCCC1 the results were PPARg SRC1 recr 5, TR-FRET SRC-2 ct 1451, SRC3 TRFRET art 2119*, SRC1 TRFRET art 1842, PPARg SRC3 recr 5 and PPARg SRC-2 ag 1.
Screening CCOc1ccc(C2C(C(=O)c3ccco3)=C(O)C(=O)N2CCCn2ccnc2)cc1 (stereo not drawn) returned PPARg SRC1 recr 8, TR-FRET SRC-2 ct 1743, PPARg SRC3 recr 16 and PPARg SRC-2 ag 19.
Cc1sc2ncn(CC(=O)NCc3ccco3)c(=O)c2c1-c1ccccc1 was read as PPARg SRC1 recr -4, TR-FRET SRC-2 ct 1587, SRC3 TRFRET art 1474, SRC1 TRFRET art 1656, PPARg SRC3 recr -3 and PPARg SRC-2 ag -4.
`COc1ccc(OCC(=O)Nc2cc(-c3nn(C)c(=O)c4ccccc34)ccc2OC)cc1` gave PPARg SRC1 recr 38*, TR-FRET SRC-2 ct 1425, PPARg SRC3 recr -4 and PPARg SRC-2 ag 4.
For Cc1ccc(S(=O)(=O)N2CCCCC2)cc1NC(=O)CSc1nccn1C the results were PPARg SRC1 recr 4, TR-FRET SRC-2 ct 1736, SRC3 TRFRET art 1625, SRC1 TRFRET art 2368*, PPARg SRC3 recr 3 and PPARg SRC-2 ag -4.
CC(=O)c1ccc(NC(=O)COC(=O)c2ccccc2N=Nc2ccc(N(C)C)cc2)cc1 was read as PPARg SRC1 recr 9, TR-FRET SRC-2 ct 1674, SRC3 TRFRET art 1886, SRC1 TRFRET art 2419*, PPARg SRC3 recr 4 and PPARg SRC-2 ag 9.
`Cc1ccc(C2C(C#N)=C(N)SC(N)=C2C#N)o1` gave PPARg SRC1 recr 19*, TR-FRET SRC-2 ct 2112*, PPARg SRC3 recr 24 and PPARg SRC-2 ag 23*.
`CCCCc1c(C)nc2ccc(Br)cc2c1SCCC#N` gave PPARg SRC1 recr 7, TR-FRET SRC-2 ct 2017*, SRC3 TRFRET art 2091*, SRC1 TRFRET art 2268, PPARg SRC3 recr 13 and PPARg SRC-2 ag 14.
`Cc1nc2ccccc2nc1OCC(=O)NCC(F)(F)F` gave PPARg SRC1 recr 4, TR-FRET SRC-2 ct 1705, SRC3 TRFRET art 1862, SRC1 TRFRET art 2331*, PPARg SRC3 recr 1 and PPARg SRC-2 ag 5.
For COc1ccc(C2CC(c3ccccc3)=NN2C(=O)COC(=O)c2cccc(S(=O)(=O)N(C)C)c2)cc1 (stereo not drawn) the results were PPARg SRC1 recr 6, TR-FRET SRC-2 ct 2075*, SRC3 TRFRET art 2064*, SRC1 TRFRET art 2411*, PPARg SRC3 recr 8 and PPARg SRC-2 ag 5.
Screening COc1ccc(Br)cc1C(=O)N/N=C/c1ccc([N+](=O)[O-])cc1 returned PPARg SRC1 recr 30*, TR-FRET SRC-2 ct 1717, SRC3 TRFRET art 1795, SRC1 TRFRET art 2467*, PPARg SRC3 recr 0 and PPARg SRC-2 ag 5.
`Cc1ccc(-n2cccc2/C=C2\C(=N)N3N=C(c4ccco4)SC3=NC2=O)cc1` gave PPARg SRC1 recr -2, TR-FRET SRC-2 ct 1473, SRC3 TRFRET art 1460, SRC1 TRFRET art 1439, PPARg SRC3 recr 0 and PPARg SRC-2 ag 2.
O=C(c1ccc(Cn2c(=S)[nH]c3ccc(N4CCOCC4)cc3c2=O)cc1)N1CCN(c2ccc(F)cc2)CC1 was read as PPARg SRC1 recr 20, TR-FRET SRC-2 ct 2803*, SRC3 TRFRET art 3426*, SRC1 TRFRET art 3474*, PPARg SRC3 recr 14 and PPARg SRC-2 ag 17.
`COCc1c(C(=O)OC)nnn1-c1ccccc1` gave PPARg SRC1 recr 94*, TR-FRET SRC-2 ct 1401, PPARg SRC3 recr 12 and PPARg SRC-2 ag -4.
`CCOCC(=O)Nc1c(C(=O)Nc2ccc3c(c2)OCCO3)oc2ccccc12` gave PPARg SRC1 recr -1, TR-FRET SRC-2 ct 1567, SRC3 TRFRET art 1441, SRC1 TRFRET art 1585, PPARg SRC3 recr -2 and PPARg SRC-2 ag 5.
Screening Cc1noc(C)c1C(=O)N1CCCC(C(=O)c2cccc(C(F)(F)F)c2)C1 (stereo not drawn) returned PPARg SRC1 recr 9, TR-FRET SRC-2 ct 1545, SRC3 TRFRET art 1672, SRC1 TRFRET art 1954, PPARg SRC3 recr 1 and PPARg SRC-2 ag 7.
Screening COc1ccccc1-c1n[nH]c(=S)n1N returned PPARg SRC1 recr 11, TR-FRET SRC-2 ct 1698, SRC3 TRFRET art 1623, SRC1 TRFRET art 1712, PPARg SRC3 recr 4 and PPARg SRC-2 ag 2.
`O=C(Nc1nc(-c2ccc3c(c2)OCCO3)cs1)c1ccc(S(=O)(=O)N2CCCCC2)cc1` gave PPARg SRC1 recr 6, TR-FRET SRC-2 ct 1917, PPARg SRC3 recr 9 and PPARg SRC-2 ag 17.
Screening Cc1ccc(/C=C(\C#N)c2nn(-c3ccccc3)c(N)c2C#N)cc1 returned PPARg SRC1 recr -4, TR-FRET SRC-2 ct 1725, SRC3 TRFRET art 1337, SRC1 TRFRET art 1776, PPARg SRC3 recr -4 and PPARg SRC-2 ag -3.
For Cc1ccc(N=Nc2c(N)n(-c3ccccc3)[nH]c2=O)cc1 the results were PPARg SRC1 recr 7, TR-FRET SRC-2 ct 1609, PPARg SRC3 recr 26* and PPARg SRC-2 ag 9.
`O=C(CC1NCCNC1=O)Nc1ccc([N+](=O)[O-])cc1` (stereo not drawn) gave PPARg SRC1 recr -1, TR-FRET SRC-2 ct 1771, SRC3 TRFRET art 1613, SRC1 TRFRET art 2052, PPARg SRC3 recr 3 and PPARg SRC-2 ag 6.
`N=C1C(c2ccccc2)=C(O)CN1CCO` gave PPARg SRC1 recr 13, TR-FRET SRC-2 ct 1649, SRC3 TRFRET art 1509, SRC1 TRFRET art 1772, PPARg SRC3 recr 6 and PPARg SRC-2 ag 6.
`CCC1(C)CC2(CCCN(CCC(=O)c3ccccc3)C2)CCO1` (stereo not drawn) gave PPARg SRC1 recr -2, TR-FRET SRC-2 ct 1712, SRC3 TRFRET art 1728, SRC1 TRFRET art 1824, PPARg SRC3 recr 4 and PPARg SRC-2 ag 2.
For N#Cc1ccccc1NC(=O)c1ccccc1OCC(=O)Nc1ccc2c(c1)oc1ccccc12 the results were PPARg SRC1 recr 3, TR-FRET SRC-2 ct 2662*, PPARg SRC3 recr 5 and PPARg SRC-2 ag 13.
Screening CC(C)Oc1ccc(/C=N/NC(=O)C(CSCc2ccccc2)NC(=O)c2ccc([N+](=O)[O-])cc2)cc1 (stereo not drawn) returned PPARg SRC1 recr 10, TR-FRET SRC-2 ct 1656, PPARg SRC3 recr 4 and PPARg SRC-2 ag 9.
